We go through five compounds from the supplement of paper PMC9694430.

What all share (experiment): thermal shift delta Tm vs DMSO control; higher = stronger stabilization (binding)
Common to all, as to details: 12.5 µM; protein concentration 2 µM

The subject of assay [1] is LOC_OS04G57630-cb004. The method in brief:
(§1)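 Rice kinase domain constructs were expressed in E. coli, purified, and tested by differential scanning fluorimetry with compound added in DMSO. Each well of a 96-well plate held 19.5 μl of 2 μM kinase in 100 mM potassium phosphate pH 7.5, 150 mM NaCl, 10% glycerol and 5 × SYPRO Orange, and fluorescence was read from 25°C to 95°C at 0.05°C/s. The melting temperature shift is the mean of triplicates, taken against protein with DMSO alone after Boltzmann fitting.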

Assay [2] relates to LOC_OS05G07850-cb002. The method in brief: as §1
Assay [3] concerns LOC_OS05G16824-cb004. The method in brief: as §1
Assay [4] concerns LOC_OS05G28520-cb001. The method in brief:
as §1

Assay [5] relates to LOC_OS05G30820-cb001. The method in brief:
as §1

The subject of assay [6] is LOC_OS05G43570-cb004. Put shortly:
as §1

The test system of assay [7] is LOC_OS06G16330-cb003. Put shortly: as §1
Sequence of LOC_OS06G16330-cb003 (as listed by the source): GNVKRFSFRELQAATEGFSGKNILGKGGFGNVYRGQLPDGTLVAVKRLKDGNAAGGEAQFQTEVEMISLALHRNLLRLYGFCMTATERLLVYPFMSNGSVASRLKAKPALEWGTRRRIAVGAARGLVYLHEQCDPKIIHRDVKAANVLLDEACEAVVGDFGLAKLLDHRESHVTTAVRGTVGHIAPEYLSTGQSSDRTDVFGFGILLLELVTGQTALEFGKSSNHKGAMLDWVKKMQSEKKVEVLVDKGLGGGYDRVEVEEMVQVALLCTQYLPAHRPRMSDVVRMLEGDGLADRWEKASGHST
In assay [8] the test system is T1, LOC_OS06G22820-cb001.
T1 sequence (whole entry): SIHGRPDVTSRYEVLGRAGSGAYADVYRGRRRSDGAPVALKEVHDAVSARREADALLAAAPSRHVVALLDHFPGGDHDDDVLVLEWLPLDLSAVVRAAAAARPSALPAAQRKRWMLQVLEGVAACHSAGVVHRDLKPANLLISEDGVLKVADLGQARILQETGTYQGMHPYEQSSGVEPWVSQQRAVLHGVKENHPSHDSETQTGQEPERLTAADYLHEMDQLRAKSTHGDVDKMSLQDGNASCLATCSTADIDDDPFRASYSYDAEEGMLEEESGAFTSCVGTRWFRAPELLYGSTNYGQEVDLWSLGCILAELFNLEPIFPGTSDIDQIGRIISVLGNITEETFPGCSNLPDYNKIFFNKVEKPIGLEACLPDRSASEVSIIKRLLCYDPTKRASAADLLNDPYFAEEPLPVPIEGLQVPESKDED
The method in brief: as §1

In assay [9] the test system is LOC_OS07G06570-cb004. Put shortly: as §1
Assay [10] relates to LOC_OS07G07230-cb001. Put shortly: as §1

As to `CCN1CCN(Cc2ccc(Nc3ncc(F)c(-c4cc(F)c5nc(C)n(C(C)C)c5c4)n3)nc2)CC1`, the “thermal shift delta Tm” value is 1.35 °C in [1]; 12.6 °C in assay [2]; 3.33 °C in [3]; 0.73 °C in [4]; 0.2 °C in assay [5]; 0.41 °C in [6]. Besides, the “thermal shift delta Tm” value in assay [7] came out at 6.17 °C; in assay [8], 0.41 °C; in assay [9] it was 1.14 °C; in [10], 0.37 °C.
Regarding `NC(=O)Nc1cc(-c2cccc(F)c2)sc1C(=O)N[C@H]1CCCNC1`, the “thermal shift delta Tm” value in assay [1] amounted to 3.39 °C; in [2], 11.9 °C; in assay [3], 10.8 °C; in assay [4], 0.35 °C; in assay [5], 1.33 °C; in [6] it was 1.05 °C. Besides, the “thermal shift delta Tm” value in assay [7] was 9.93 °C; in assay [8], 0.87 °C; in [9], 1.07 °C; in assay [10], -0.31 °C.
Turning to `COc1cc(OC)cc(-c2cc3cnc(N)nc3nc2NC(=O)NC(C)(C)C)c1`, the “thermal shift delta Tm” value is 0.07 °C in assay [1]; 1.66 °C in assay [2]; -1.45 °C in [3]; -0.04 °C in [4]; 0.11 °C in assay [5]; 0.05 °C in assay [6]. Moreover, the “thermal shift delta Tm” value in assay [7] is -0.44 °C; in assay [8], 0.29 °C; in assay [9], 1.06 °C; in [10], 1 °C.
`O=C(NCc1ccccc1)c1csc(Nc2ccncn2)n1` [Thiazovivin]: the “thermal shift delta Tm” value in assay [1] was 0.16 °C; in assay [2], 2.6 °C; in assay [3], -1.42 °C; in assay [4] it was 0.2 °C; in [5], 0.36 °C; in [6], 1.22 °C. Besides, the “thermal shift delta Tm” value in assay [7] was 0.41 °C; in assay [8] it was 0.56 °C; in assay [9], 0.66 °C; in assay [10] it was -0.04 °C.
Regarding `O=C(O[C@@H]1Cc2c(O)cc(O)cc2O[C@@H]1c1cc(O)c(O)c(O)c1)c1cc(O)c(O)c(O)c1` [(-)-Epigallocatechin Gallate], the “thermal shift delta Tm” value is 0.03 °C in [1]; -2.62 °C in [2]; -0.59 °C in assay [3]; 0.94 °C in assay [4]; 0.74 °C in assay [5]; 1.57 °C in assay [6]. Moreover, the “thermal shift delta Tm” value in [7] was 0.52 °C; in assay [8], 1.84 °C; in assay [9], -0.75 °C; in assay [10], 0.18 °C.
